Source: PubChem
A selection: hits, their analogues and other compounds. The true share with any hit is near 27%.
CYP2C9 inh: blockers of cytochrome P450 2C9 activity – biochemical, luminescence, ADME assay, primary screen. P11712. CYP2C9 Supersomes, luciferin-H conversion. inhibition, % at 5 µM. 96,000 tested, 20% active. AID 777, 2007;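 active means blocking of liver enzyme CYP2C9 beyond about 50% at 5 µM, limit read from the data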
CYP2C19 inh: blockers of cytochrome P450 2C19 activity – biochemical, luminescence, ADME assay, primary screen. P33261. CYP2C19 Supersomes, luciferin-H EGE luminescence, 30 min. inhibition, % at 5 µM. 96,000 tested, 21% active. AID 778, 2007;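 active means CYP2C19 inhibition above a set limit at 5 µM in the primary screen, cut at about 50% in these data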;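 further: plate controls were negative control wells for no effect and 2.5 mM tranylcypromine positive control for full effect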
CYP2C19 act: human CYP2C19 activators, primary screen, biochemical, luminescence. Cytochrome P450 2C19 (Homo sapiens), P33261. recombinant CYP2C19, luciferin-H EGE luminescence; stronger effect = higher value; 0 = fully inhibited enzyme, 1 = untreated enzyme. activation factor at 5 µM. 96,000 tested, under 10 active. AID 1025, 2008;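 active means activation factor of at least 2 at 5 µM in the primary screen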;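 further: 0 = wells with 2.5 mM tranylcypromine and 1 = vehicle-only wells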
Cav3 T inh: Cav3.2 calcium influx blockers – cell-based, Fluo-4 calcium fluorescence, FDSS, MLSMR library, primary screen. 100,000 tested, 4% active. B-score at 10 µM. Cav3.2-expressing cells; stronger effect = lower value. Voltage-dependent T-type calcium channel subunit alpha-1H (Homo sapiens), O95180;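 active means single-dose well whose peak fluorescence ratio is a statistical outlier from its plate by either plate-standardised score or position-corrected B-score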
CYP2C9 act: human CYP2C9 activators, primary screen, biochemical, luminescence. Cytochrome P450 2C9 (Homo sapiens), P11712. recombinant CYP2C9, luciferin-H conversion; stronger effect = higher value; factor 1 = untreated enzyme, 0 = blocked. activation factor at 5 µM. 96,000 tested, 1.4% active;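 active means activation factor of 2 or more for CYP2C9 at a 5 µM dose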;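 further: 0 = sulfaphenazole-blocked wells and 1 = vehicle-only wells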
* marks the source's active call; other numbers are inactive results; . = not tested or not shown.

SMILES | CYP2C9 inh | CYP2C19 inh | CYP2C19 act | Cav3 T inh | CYP2C9 act
N#Cc1nc(COc2cccc(Cl)c2)oc1N1CCN(c2ccccc2)CC1 | 57* | 50 | 0.5 | -2.4 | 0.4
CCOc1nc(SCCOc2ccc(C)cc2)nc(N(C)C)n1 | . | . | . | -6.4* | .
O=C(NCCCn1ccnc1)c1ccc(Br)o1 | 34 | 59* | 0.4 | 0.91 | 0.7
COC(=O)C(NC(=O)c1ccc(F)cc1)(Nc1nc(C)cs1)C(F)(F)F (stereo not drawn) | -4 | 37 | 0.6 | -2 | 1
COc1cc2c(cc1OC)CN(C(=O)C1(c3ccccc3)CC1)CC2 | 54* | 37 | 0.6 | 0.88 | 0.5
CCOc1cccc(C(=O)N(Cc2ccc(F)cc2)C2CCS(=O)(=O)C2)c1 (stereo not drawn) | 30 | 51* | 0.5 | -0.026 | 0.7
COc1ccc(OC)c(NC(=O)C2CCN(c3ncccn3)CC2)c1 | -18 | 26 | 0.7 | 1 | 1.2
Cc1ccccc1S(=O)(=O)c1c(C)cc(C)n(CC(C)C)c1=O | 81* | 82* | 0.2 | -2 | 0.2
Cc1csc2ncc(C(=O)NCCc3ccccc3)c(=O)n12 | -17 | 54* | 0.5 | 0.94 | 1.2
COc1ccc(CNC(=O)C(c2ccco2)N(Cc2cccs2)C(=O)Cc2cccs2)cc1 (stereo not drawn) | -6 | 8 | 0.9 | -0.2 | 1.1
CCOc1ccc(S(=O)(=O)NN)cc1 | 1 | 16 | 0.8 | 0.067 | 1
NC(=S)n1[nH]c(-c2ccc([N+](=O)[O-])cc2)c(N=Nc2ccc(O)cc2)c1=O | 76* | -3 | 1 | . | 0.2
O=C(COC(=O)c1cn(-c2ccccc2)nc1-c1ccccc1)c1cccc([N+](=O)[O-])c1 | 42 | 15 | 0.8 | -1.1 | 0.6
c1ccc(-c2nnc(CSc3nnc(-c4ccncc4)n3Cc3ccco3)o2)cc1 | 71* | 67* | 0.3 | . | 0.3
Cc1ccc(N(O)C(=O)OCCNC(=O)Nc2ccccc2)cc1 | 92* | 94* | 0.1 | -0.85 | 0.1
Cc1cccc(Cn2c(=O)n(Cc3ccco3)c(=O)c3ccccc32)c1 | 62* | 9 | 0.9 | -3 | 0.4
CCCCOC(=O)c1ccc(NC(=O)Nc2ccc(OC)c(OC)c2)cc1 | 39 | 16 | 0.8 | 0.7 | 0.6
Cc1occc1C(=O)N/N=C/c1cnn(C)c1C | . | . | . | 0.46 | .
COC(=O)[C@H](CCSC)NC(=O)NC1CCN(Cc2ccccc2)CC1 | -8 | -23 | 1.2 | 0.17 | 1.1
COCCOC(=O)C1=C(C)OC(N)=C(C#N)C1c1ccco1 (stereo not drawn) | . | . | . | 0.95 | .
CC(Sc1nc(-c2ccccc2)cc(C(F)(F)F)n1)C(=O)NCCN1CCOCC1 (stereo not drawn) | 3 | 12 | 0.9 | 0.25 | 1
O=C(NCc1ccc2c(c1)OCO2)C1CCCN(S(=O)(=O)c2cccc3nonc23)C1 (stereo not drawn) | 64* | 14 | 0.9 | -0.013 | 0.4
COc1cc(OC)cc(C(=O)N2CCN(Cc3ccccc3C(F)(F)F)CC2)c1 | 30 | 78* | 0.2 | -1.6 | 0.7
C=CCn1c(SCC(=O)Nc2cc(C)cc(C)c2)nnc1-c1cnccn1 | -3 | 4 | 1 | 0.28 | 1
Cc1nc(SCC(=O)N2CCN(C(=O)c3ccco3)CC2)c2c(C)c(C)sc2n1 | 73* | 51* | 0.5 | 2.1 | 0.3
SMILES | CYP2C9 inh | CYP2C19 inh | CYP2C19 act | Cav3 T inh | CYP2C9 act
Nn1c(SC/C=C/c2ccccc2)nnc1-c1ccco1 | -10 | 29 | 0.7 | . | 1.1
CCC(C)Oc1cccc(OCCCCN2C(=O)NC(C)(C)C2=O)c1 (stereo not drawn) | 59* | 72* | 0.3 | -0.59 | 0.4
Cc1cc(/C=C2/SC(=S)N(c3cccc(C(F)(F)F)c3)C2=O)c(C)n1-c1cccnc1 | . | . | . | 0.021 | .
Cn1c(=O)n(C/C=C/c2ccccc2)c(=O)c2c1nc1n2CCCN1c1ccc(F)cc1 | 38 | 30 | 0.7 | -2.3 | 0.6
Cc1ccc(N2C(=O)c3ccccc3C2Nc2ccc(S(=O)(=O)N3CCCCC3)cc2)nc1 (stereo not drawn) | 36 | 14 | 0.9 | -1.8 | 0.6
CCCCCn1c(=O)[nH]c2cc(C(=O)NCCc3ccc(OC)c(OC)c3)ccc2c1=O | 70* | 59* | 0.4 | -1 | 0.3
C#CCOCCOCCOCCNc1nc(N2CCN(C(=O)C([C@@H](C)CC)n3cc(C(N)Cc4ccc(O)cc4)nn3)CC2)nc(N2CCN(C(=O)[C@H](CCC(=O)O)n3cc(C(N)CO)nn3)CC2)n1 (stereo partly drawn) | . | . | . | 1.1 | .
CCC(C)(C)n1nnnc1C(c1ccc(OC)c(OC)c1)N1CCN(c2cccc(OC)c2)CC1 (stereo not drawn) | 86* | 56* | 0.4 | -1.9 | 0.1
CCN(CC)S(=O)(=O)c1ccc2oc(C(=O)NCC3COc4ccccc4O3)c(C)c2c1 (stereo not drawn) | 76* | 34 | 0.7 | . | 0.2
Cn1cc(-c2nnnn2-c2ccc(Cl)cc2)c(C(F)(F)F)n1 | 40 | 100* | 0 | . | 0.6
COc1cc(C(=O)NCCOc2ccccc2)c(Br)c(OC)c1OC | 21 | 65* | 0.3 | 0.05 | 0.8
COc1cc(C)c(Br)cc1S(=O)(=O)N1CCOCC1 | . | . | . | -0.58 | .
CC(C)CC(=O)N1CCN(S(C)(=O)=O)CC1 | 0 | 6 | 0.9 | -0.08 | 1
O=C(O)C1CCCCC1C(=O)Nc1ccccc1Nc1ccccc1 (stereo not drawn) | 86* | 56* | 0.4 | 0.54 | 0.1
O=C(CS(=O)CC(=O)N(CC(=O)NC1CCCC1)C1CCCC1)Nc1ccc(F)cc1 (stereo not drawn) | 0 | -14 | 1.1 | 0.21 | 1
COc1ccccc1NC(=O)CN1CCN(CC(=O)Nc2ccc3c(c2)OCCO3)CC1 | 9 | 94* | 0.1 | 1.2 | 0.9
O=C(O)CCN1C(=O)c2ccccc2C1=O | 28 | -8 | 1.1 | 1.2 | 0.7
Cc1cc(NC(=O)Cn2nnc3sc4c(c3c2=O)CCCC4)no1 | 21 | 6 | 0.9 | 0.6 | 0.8
CCOc1ccc(C2Nc3cccc4cccc(c34)N2)cc1OC | . | . | . | -0.15 | .
CC(Oc1ccc(Cl)cc1Cl)c1nc(-c2ccc(NC(=O)c3ccncc3)cc2)no1 (stereo not drawn) | . | . | . | 0.49 | .
COc1ccc(C(c2nnnn2C2CCCC2)N2CCC(C)CC2)c(OC)c1 (stereo not drawn) | 21 | 36 | 0.6 | . | 0.8
C#CCNC(=O)C1=C[C@@H](c2ccc(Br)cc2)C[C@@H](OCCCCO)O1 | . | . | . | 0.071 | .
